Only some compounds are listed: those with a hit (about 6.6% of all), similar ones and a draw of the others.
RGS4 inhibitor – inhibitors of human regulator of G protein signaling 4; Transcreener GDP fluorescence polarization, RGS4-accelerated GTP hydrolysis; Potency, µM (doses to about 114 µM), inactives show at the highest dose activity change, negative = inhibition, actives largely listed as inhibitors; hit rate 0.039% among 390,000; AID 504845; note: % is set by controls: 0 for no effect and ±100 for the full control effect; nearly all actives have a fitted effect of over 75% in size
Target sequence (P49798 whole entry, looked up): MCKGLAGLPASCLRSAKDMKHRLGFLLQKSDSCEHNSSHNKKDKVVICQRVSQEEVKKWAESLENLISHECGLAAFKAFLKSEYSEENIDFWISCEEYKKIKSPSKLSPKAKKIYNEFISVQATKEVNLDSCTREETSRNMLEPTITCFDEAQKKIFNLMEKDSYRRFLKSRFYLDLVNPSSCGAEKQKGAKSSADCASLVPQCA
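MLSMR compounds (23 nl, pin-transferred) preincubated 10 min at room temperature with a 500nM (2x) first reagent, then RGS4 at 900nM (2x) plus Transcreener GDP mix added; fluorescence polarization (620/688 nm) read before and after 90 min at 30 °C.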
TSG101-PTAP inh – blocks PTAP/TSG101 interaction to inhibit HIV-1 budding. 340,000 tested, under 10 active. Potency, µM (series often up to 115 µM), for the others: top-dose activity change, negative = inhibition, hits mostly inhibitors. Q99816. Fluorescence polarization, FITC-PTAP peptide / Tsg101 binding; active = well fitted inhibition curve with a large enough effect in the main read-out, with a control signal flat, not every such curve was filed as active; inconclusive = small, poorly fitted or top-dose-only effect, or effect the other way, or a change in a side signal; inactive = no such curve, though single readings can be large or run the other way; note: % of control where 0% means no effect
Target sequence (Q99816 whole entry, looked up): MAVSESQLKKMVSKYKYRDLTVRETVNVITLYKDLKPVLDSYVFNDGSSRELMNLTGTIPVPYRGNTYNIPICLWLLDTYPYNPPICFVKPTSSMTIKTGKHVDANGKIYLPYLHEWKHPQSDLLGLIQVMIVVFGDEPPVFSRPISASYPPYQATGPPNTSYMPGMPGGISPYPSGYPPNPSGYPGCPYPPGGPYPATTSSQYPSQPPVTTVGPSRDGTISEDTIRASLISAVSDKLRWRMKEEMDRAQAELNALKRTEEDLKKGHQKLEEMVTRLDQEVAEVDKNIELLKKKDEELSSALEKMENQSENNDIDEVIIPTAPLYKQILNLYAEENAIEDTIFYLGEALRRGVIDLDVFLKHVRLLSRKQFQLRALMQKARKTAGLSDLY
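Steps: Tsg101 binding domain dispensed (10 uM final), compounds pinned in DMSO, FITC-labeled PTAP-motif peptide added (50 nM final); after 20 min binding at room temperature, polarization measured.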
SW480 rereplic – DNA re-replication induction in SW480 cells | SW480 DNA re-replication, Hoechst DNA content imaging, 48 h | Potency, µM (titrated, usually from 46.1 µM), for the others: at the top dose re-replication activation, usual class: activators | hit rate 1.8% among 340,000 | AID 624297; note: % of control where 0% means no effect; nearly all actives have a fitted effect of over 55% in size
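First, 250 cells per well were seeded. Next, compound or vehicle (23 nL) was pinned in, plates sat 48 hr at 37 C. Finally Hoechst was added for 40 min before fluorescence scanning.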
MCF10A rerep – induces DNA re-replication in MCF 10a normal breast cells. MCF 10A DNA re-replication, Hoechst nuclear intensity, 48 h. Potency, µM (doses to about 46.1 µM), for the others: at the highest dose activity, positive = re-replication, most hits filed as activators. hit rate 2.9% among 350,000. AID 624296; note: % of control where 0% means no effect; nearly all actives have a fitted effect of over 50% in size
KB-V1 MDR tox – KB-V1 MDR subline cytotoxicity | KB-V1 MDR cells viability, CellTiter-Glo, 72 h | Potency, µM (highest dose often 46.1 µM), usual class: cytotoxic | hit rate 3.4% among 400,000 | AID 1347076; note: % is set by controls: 0 for no effect and ±100 for the full control effect; nearly all actives have a fitted effect of over 60% in size
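Cells of the MDR subline KB-V1 are plated, dosed with compound at multiple concentrations, and incubated 72 h at 37 degrees C; CellTiter-Glo is then added and luminescence read after 10 min.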
KB-3-1 tox – KB-3-1 parental cell cytotoxicity; KB-3-1 viability, CellTiter-Glo ATP luminescence, 72 h; Potency, µM (doses to about 46.1 µM), hits mostly cytotoxic; hit rate 1.4% among 400,000; AID 1347075; note: % is set by controls: 0 for no effect and ±100 for the full control effect; nearly all actives have a fitted effect of over 60% in size
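KB-3-1 cells, DMEM (no phenol red) + 10% FBS; compound by pin transfer, 72 h, 37 °C. Readout: CellTiter-Glo luminescence after 10 min. Data normalized, curve-fitted.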
* hit, by the source's call; i = inactive; u = inconclusive; x = no result given; [ ] = dose if it differs, or a comment. Unless noted, calls come from the whole dose curve; as a rule, active = well fitted curve in the direction sought with a large enough effect; inconclusive = small, poorly fitted or top-dose-only effect, or another doubt; inactive = no such curve, though single readings can be large; an effect the other way counts as inactive or inconclusive. Potency is the fitted concentration of half-maximal effect.

SMILES	RGS4 inhibitor	TSG101-PTAP inh	SW480 rereplic	MCF10A rerep	KB-V1 MDR tox	KB-3-1 tox
Nc1n[nH]c(N)c1N=Nc1ccccc1	1%	-4%	16µM*	-13%	i	i
Cc1cc(Nc2cccc(Br)c2)n2c(nc3ccccc32)c1C#N	16%	x	x	x	u	8.2µM*
CCc1cccc(NC(=O)Cn2cc(C=O)c3ccccc32)c1	9%	-1%	1%	3%	21µM*	u
Cc1cc(NC(=O)c2cc(-c3cccs3)nc3ccccc23)no1	-4%	-2%	134%	u	u	21µM*
N#CCCn1cc(/C=N/O)c(-c2ccccc2)n1	28%	-1%	1%	2%	i	i
Cc1ccc(-c2noc(-c3nnn(CC(=O)Nc4cccc(C(F)(F)F)c4)c3N)n2)cc1	-1%	x	x	x	x	x
COc1ccc(-c2nnc(SCc3nnc(-c4ccc(Cl)cc4)o3)n2-c2ccccc2)cc1	-9%	-1%	u	u	3.7µM*	u
COc1ccc(-n2c(=O)c3c4c(sc3n(Cc3ccc(F)cc3)c2=O)CCCC4)c(OC)c1	-10%	x	x	x	i	i
CC(NC(=O)CSc1nc(-c2cccc(Cl)c2)nc2cc(=O)[nH]n12)c1nc2ccccc2n1C (configuration not stated)	-5%	x	x	x	i	i
CN(C)c1ccc(/C=C2\c3ccccc3-c3ccc(N(C)C)cc32)cc1	x	x	x	x	i	i
COc1ccc(C)cc1NC(=O)Nc1cnccn1	-4%	-2%	-10%	7%	i	i
COc1cccc2sc(Nc3nc4ccc(NC(C)=O)cc4s3)nc12	-49%	3%	u	3.3µM*	i	16µM*
CCN(CC)c1ccc(/C=C/c2cc(Cl)nc3ccccc23)cc1	x	x	x	x	i	i
O=C(C[n+]1ccccc1Br)c1ccc(F)cc1	x	x	x	x	i	i
CCCNC(=O)Cn1c(=O)/c(=C/c2ccc(-c3ccc([N+](=O)[O-])cc3)o2)s/c1=C\C(=O)C(C)(C)C	-10%	u	7.3µM*	18µM*	i	u
O=C(c1nc(-c2ccc(Cl)cc2)n2c1CCCCC2)N1CCN(c2ccccc2)CC1	-6%	x	x	x	i	i
CC(C)c1nc(SCC(=O)N2CC(=O)Nc3ccccc32)c2ccccc2n1	-2%	0%	2%	14%	u	u
Cc1cccc(NC(=O)CSc2nc3ccc(N4C(=O)c5ccccc5C4=O)cc3s2)c1C	-17%	-4%	u	9.2µM*	i	i
CC(=O)Nc1cc2nn(-c3ccccc3)nc2cc1Cl	-10%	-4%	4%	u	i	i
O=C(C1=C[C@@H](c2ccc3c(c2)OCO3)C[C@@H](OCCCCO)O1)N1CCN(Cc2ccc3c(c2)OCO3)CC1	16%	2%	-12%[9.22 µM]	u	i	i
Cc1ccc(C(=O)c2coc3c2C(=O)C(=O)c2ccccc2-3)cc1	u	-6%	-3%	-3%	u	i
CCOC(=O)c1c(-c2ccccc2)oc2ccc(NS(=O)(=O)c3ccc(C)cc3)cc12	17%	x	x	x	u	u
CN1CCN(C(=O)/C=C/c2ccc([N+](=O)[O-])o2)CC1	8%	3%	24%	21µM*	i	i
O=S(=O)(c1ccc(F)cc1)N1CCC(n2c(C(F)(F)F)nc3cccnc32)CC1	-7%	x	x	x	i	i
CC(=O)Nc1ccc(CNc2nc3cc(-c4ccc(F)cc4)sc3c(=O)n2C)cc1	x	x	x	x	i	i
SMILES	RGS4 inhibitor	TSG101-PTAP inh	SW480 rereplic	MCF10A rerep	KB-V1 MDR tox	KB-3-1 tox
CC(C)CN(CC(C)C)C(=O)Cc1coc2ccc3ccccc3c12	-27%	-7%	16%[9.22 µM]	u	23µM*	u
O=S(=O)(Nc1ccc(-c2nc3cccnc3s2)cc1)c1cccs1	12%	21%	5%	6.5µM*	i	i
C/C(=N\NC(=O)c1cc(-c2cccs2)nc2ccccc12)c1ccccn1	16%[11.4 µM]	-3%	1.6µM*	u	i	u
COC(=O)c1cccc(Nc2nn3c(=O)c4cc5c(cc4nc3s2)OCO5)c1	-5%	x	x	x	i	i
Nc1[nH]n2c(=O)cc(-c3ccccc3)nc2c1N=Nc1ccc(S(N)(=O)=O)cc1	-22%	-5%	1%	-7%	i	i
O=C(Nc1ccc(Cn2nnc3ccccc32)cc1)c1ccco1	11%	-6%	-9%	23%	16µM*	16µM*
COc1cccc(N/C(C)=C/C(=O)c2ccc(Br)cc2)c1	0%	-2%	0%	21µM*	i	i
CC1(C)Cc2c(C#N)c(NCCc3ccccc3)nc(-c3ccco3)c2CO1	u	2%	6.5µM*	15µM*	u	u
Cc1ccc(/C=C2\CCCC3=C2NC(=S)NC3c2ccc(C)cc2)cc1 (configuration not stated)	u	-2%	67%	23%	16µM*	u
CCOc1ccc(N(Cc2cc3ccc(C)cc3[nH]c2=O)S(=O)(=O)c2ccccc2)cc1	-7%	-5%	21µM*	21µM*	i	16µM*
COc1ccc(Br)cc1C1NC(c2ccc3c(c2)OCO3)=CC(c2cc(Cl)ccc2O)N1 (configuration not stated)	-15%	x	x	x	x	x
Clc1ccc(-c2noc3ncnc(NCCc4ccccc4)c23)cc1	0%	x	x	x	i	i
Cc1cc(/C=C(\C#N)C(=O)Nc2ccccc2)c(C)n1-c1ccc(C(=O)O)cc1	13%[11.4 µM]	-4%	4%	1%	i	i
CCN(CC)S(=O)(=O)c1ccc(OC(C)C)c(NC(=O)C2=COCCO2)c1	-9%	-2%	2%	7%	7.3µM*	i
COc1cc(/C=N/NC(=O)c2ccccc2O)ccc1OCC(=O)Nc1ccccc1	-50%	-2%	-5%	u	i	i
COc1ccc(N2CCN(C3CCCN(S(=O)(=O)c4ccc(C)cc4C)C3)CC2)cc1 (configuration not stated)	-27%	-2%	u	u	i	26µM*
COc1ccccc1N(C)C	x	x	x	x	i	i
CCC(=O)Oc1ccc(C(=O)Nc2ccc3c(c2)C(=O)N(C2CCCCC2)C3=O)cc1	26%	2%	u	23µM*	u	u

Screening results deposited in PubChem by National Center for Advancing Translational Sciences (NCATS).
